Data on 14 molecules can be found in PubChem BioAssay.

A short description of experiment [1]: inhibitors of TNFa-induced NFkB p65 translocation, primary screen, imaging, HUVEC, MLSMR starter and 10KST1 sets (AID 438;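 active means inhibition above 20% together with a positive visual image hit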;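 further: compound added about 3h40 before a 20 min TNFalpha stimulation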;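 on inhibition: signal is the nuclear over cytoplasmic p65 intensity ratio per well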). The conditions noted are these: HUVEC TNFa-induced p65 nuclear translocation; cell count: measured here: nuclei count (cytotoxicity indicator), at 2.08 µM; inhibition: at 2 µM, stronger effect = higher value, 0% TNFa-plus-vehicle, 100% no-TNFa wells.

A short description of experiment [2]: inhibitors of mutant huntingtin aggregation, primary screen, imaging, exon1htt(103Q)mCFP cells, high-content imaging (AID 483;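 active means visual image review flags a hit and inhibition of aggregation exceeds 20%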;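 further: compound exposure lasted 3 days before fixation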;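 on nuclei count: percent of the per-plate median nuclei count of sample wells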). The following applies: exon1htt(103Q)mCFP cell line, aggregate imaging, at 2 µM; inhibition of aggregation: stronger effect = higher value; nuclei count: measured here: cell count, toxicity.
Experiment [3] can be described thus: inhibitors of E-selectin induction by TNFa, primary screen, imaging, HUVEC, immunofluorescence, MLSMR starter and 10KST1 sets (AID 487;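 active means visually confirmed hit in the image check and inhibition above 20%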;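 on inhibition: signal is fraction of cell area covered by stained E-selectin grains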;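 on nuclei count: 100% = median nuclei count of all wells on the same plate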). The following applies: HUVEC TNFalpha-induced E-selectin immunofluorescence imaging, at 2 µM; inhibition: stronger effect = higher value; nuclei count: measured here: cell number, toxicity.
Experiment [4] deals with Voltage-gated potassium channel subunit beta-2 (Rattus norvegicus) (UniProt P62483). Briefly: KvBeta enzyme negative modulators, primary screen, biochemical, NADPH fluorescence (AID 622;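 active means fluorescence slope higher than the sample average by over 3 SD, cut at about -0.22 in these data, passing the limit was not always enough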;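 further: slope of raw intensity against log time taken from 70 to 1610 s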). The following applies: recombinant KvBeta, 4-cyanobenzaldehyde reduction, at 10 µM, stronger effect = higher value.
Experiment [5] shares this target. Nature of the experiment: KvBeta positive modulators, primary screen, biochemical, NADPH fluorescence (AID 623).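 Further: fluorescence intensity change per second fitted from 20 to 320 s.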 The conditions noted are these: Recombinant KvBeta, NADPH fluorescence decrease slope, 10 min; at 10 µM; stronger effect = lower value.
For experiment [6], the target named is Alpha-2C adrenergic receptor (Homo sapiens) (UniProt P18825). Briefly: modulators of alpha2C/GIRK thallium flux, primary screen, cell-based, HEK293 alpha2C/GIRK1/2 (AID 624;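 active means fluorescence slope after compound addition differing from the mean of all screened samples at 99.7% confidence, in either direction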;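 further: slope of fluorescence ratio to pre-addition baseline per second over 15 to 24 s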). The following applies: thallium flux BTC fluorescence, at 10 µM, actives lie on both sides.
A short description of experiment [7]: inhibitors of Sendai virus-induced IRF3 signaling, primary screen, TLR/RLR signaling modifier project, cell-based, Sendai virus stimulus, luciferase, 10K MLSCN set (AID 602276;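 active means inhibition at or above 50% at 10 µM; inactive means inhibition below 50%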;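 further: firefly luciferase from ISG56 promoter only with Renilla not read in this screen; 0% = Sendai virus plus DMSO and 100% = medium plus DMSO without virus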). The following applies: HEK293 RL24 IRF3 luciferase reporter, at 10 µM, stronger effect = higher value.
Experiment [8] is described as follows: inhibitors of poly I:C-induced TLR3 signaling, primary screen, cell-based, poly I:C stimulus, luciferase, 10K MLSCN set (AID 602277;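 active means inhibition of the reporter signal at or above 50%; inactive means inhibition below 50%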). The conditions noted are these: HEK293-TLR3 RL24 IRF3 luciferase reporter, at 10 µM, stronger effect = higher value.

Calls of active or inactive are those of the source.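 How the source made its calls, unless noted: active means NADPH fluorescence slope more negative than the mean of all samples by about 3 SD, 99.7% confidence; inactive means the rest.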

Alpha-2C adrenergic receptor (Homo sapiens), sequence (P18825 whole entry, looked up): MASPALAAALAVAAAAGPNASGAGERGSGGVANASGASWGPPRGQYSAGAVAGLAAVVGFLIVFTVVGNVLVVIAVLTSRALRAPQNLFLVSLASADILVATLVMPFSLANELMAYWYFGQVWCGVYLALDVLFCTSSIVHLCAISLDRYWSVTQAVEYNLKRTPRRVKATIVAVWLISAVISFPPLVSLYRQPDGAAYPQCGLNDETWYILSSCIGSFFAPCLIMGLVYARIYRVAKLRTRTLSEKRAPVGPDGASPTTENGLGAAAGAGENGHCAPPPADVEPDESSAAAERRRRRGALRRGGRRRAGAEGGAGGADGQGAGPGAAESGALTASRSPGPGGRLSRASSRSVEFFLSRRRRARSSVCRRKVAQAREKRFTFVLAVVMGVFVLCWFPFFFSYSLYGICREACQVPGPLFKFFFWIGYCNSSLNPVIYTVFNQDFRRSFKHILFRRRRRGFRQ
Voltage-gated potassium channel subunit beta-2 (Rattus norvegicus), sequence (P62483 whole entry, looked up): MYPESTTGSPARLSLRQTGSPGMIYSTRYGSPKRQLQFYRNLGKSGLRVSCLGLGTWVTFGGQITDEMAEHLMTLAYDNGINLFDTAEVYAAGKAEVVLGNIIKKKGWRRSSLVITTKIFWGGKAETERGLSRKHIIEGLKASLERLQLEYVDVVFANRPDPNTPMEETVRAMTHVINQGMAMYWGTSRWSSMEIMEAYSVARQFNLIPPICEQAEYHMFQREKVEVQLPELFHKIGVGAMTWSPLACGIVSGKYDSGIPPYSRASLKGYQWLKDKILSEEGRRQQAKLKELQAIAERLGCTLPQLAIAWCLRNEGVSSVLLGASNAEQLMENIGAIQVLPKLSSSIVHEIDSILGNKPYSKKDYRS

`O=C(Cn1c(-c2cncs2)nc2ccccc21)NC1CCCC1`: the cell count in experiment [1] worked out at 700. Moreover, the inhibition is -12.4% (inactive) in experiment [1], -9.6% (inactive) in experiment [3], 0.467% (inactive) in experiment [7] and 16.2% (inactive) in experiment [8]. Also, the inhibition of aggregation in experiment [2] is 0% (inactive). For the same molecule, the figures for the nuclei count in experiment [2] and in experiment [3] were 114% and 109%, respectively. Besides, the fluorescence slope in experiment [4] was -0.31 (inactive). For the same molecule, in experiment [5], the NADPH fluorescence slope was -4.5e-05 (inactive). In addition, the slope in experiment [6] is 0.00471 (inactive).
On to `COc1ccc(C(=O)CN2C3=NCCCN3c3ccccc32)cc1OC`, for which the cell count in experiment [1] worked out at 335. Moreover, the inhibition is -3.1% (inactive) in experiment [1], 22.7% (inactive) in experiment [3], 10.4% (inactive) in experiment [7] and 28.8% (inactive) in experiment [8]. In addition, the inhibition of aggregation in experiment [2] is -14.2% (inactive). Further, the results for the nuclei count in experiment [2] and in experiment [3] were 76.5% and 93.6%, respectively. In addition, in experiment [4], the fluorescence slope was -0.475 (inactive). Moreover, the NADPH fluorescence slope in experiment [5] is -4.1e-05 (inactive). In experiment [6], the slope is 0.00312 (inactive).
On to `COc1cc2c(cc1NC(=O)CN1CCN(S(=O)(=O)c3ccc(F)cc3)CC1)oc1ccccc12`, for which the cell count in experiment [1] worked out at 583. The inhibition is -2.4% (inactive) in experiment [1], -33.6% (inactive) in experiment [3], 2.2% (inactive) in experiment [7] and 30.3% (inactive) in experiment [8]. Further, the inhibition of aggregation in experiment [2] is -2.8% (inactive). The nuclei count in experiment [2] was 95.8%; in experiment [3], 88.8%. For the same molecule, in experiment [4], the fluorescence slope was -0.364 (inactive). Moreover, the NADPH fluorescence slope in experiment [5] is 1.3e-05 (inactive). In addition, the slope in experiment [6] was 0.0037 (inactive).
For `CCOc1ccccc1C1NC(=O)NC(C)=C1C(=O)OC1CCCC1C` (centres undefined), in experiment [1], the cell count was 686. Moreover, the inhibition in experiment [1] was 2.9% (inactive); in experiment [3], 13.9% (inactive); in experiment [7] it was 16.6% (inactive); in experiment [8], 22.2% (inactive). The inhibition of aggregation in experiment [2] is -3.3% (inactive). Besides, the nuclei count was 103% in experiment [2] and 99.1% in experiment [3]. For the same molecule, in experiment [4], the fluorescence slope is -0.488 (inactive). For the same molecule, in experiment [5], the NADPH fluorescence slope is -5e-05 (inactive). Further, the slope in experiment [6] is 0.00539 (inactive).
Turning to `COC(=O)c1cc2oc(C)cc2n1CC(=O)N(C)c1ccccc1`, in experiment [1], the cell count was found to be 370. The inhibition in experiment [1] is -0.4% (inactive); in experiment [3], -67.6% (inactive); in experiment [7] it was 9.76% (inactive); in experiment [8], 30.2% (inactive). The inhibition of aggregation in experiment [2] was -4.7% (inactive). The nuclei count in experiment [2] is 108%; in experiment [3] it was 115%. The fluorescence slope in experiment [4] is -0.347 (inactive). For the same molecule, the NADPH fluorescence slope in experiment [5] was -4.4e-05 (inactive). In experiment [6], the slope was 0.00693 (inactive).
Turning to `Cc1oc2cc3c(C(=O)OCCN(C)C)c(C)oc3cc2c1C(=O)OCCN(C)C`, the cell count in experiment [1] is 445. Also, the inhibition in experiment [1] was -6% (inactive); in experiment [3], -44.7% (inactive); in experiment [7], 48.3% (inactive); in experiment [8], 99.1% (active). Further, in experiment [2], the inhibition of aggregation was -22.9% (inactive). Also, the values for the nuclei count in experiment [2] and in experiment [3] were 95.2% and 92.4%, respectively. The fluorescence slope in experiment [4] is -0.412 (inactive). For the same molecule, in experiment [5], the NADPH fluorescence slope was -3.3e-05 (inactive). Moreover, the slope in experiment [6] is 0.00351 (inactive).
In the case of `CC1(c2ccc(Cl)cc2)NC(=O)N(CC(=O)NC(=O)NCc2ccco2)C1=O` (centres undefined), the cell count in experiment [1] is 482. Further, the inhibition was 2.9% (inactive) in experiment [1], -48.5% (inactive) in experiment [3], 14.9% (inactive) in experiment [7] and 18.4% (inactive) in experiment [8]. Further, in experiment [2], the inhibition of aggregation is -25.8% (inactive). Moreover, the nuclei count in experiment [2] was 102%; in experiment [3] it was 110%. The fluorescence slope in experiment [4] was -0.399 (inactive). The NADPH fluorescence slope in experiment [5] is -4.4e-05 (inactive). Moreover, the slope in experiment [6] was 0.00253 (inactive).
`COCCn1c(SCC(=O)Nc2cccc(OC)c2)nnc1-c1ccccc1`: the cell count in experiment [1] came to 690. The inhibition in experiment [1] was 2.1% (inactive); in experiment [3], -16% (inactive); in experiment [7] it was -0.479% (inactive); in experiment [8] it was 19.1% (inactive). For the same molecule, the inhibition of aggregation in experiment [2] was 6.3% (inactive). The results for the nuclei count in experiment [2] and in experiment [3] were 96.7% and 117%, respectively. For the same molecule, the fluorescence slope in experiment [4] was -0.492 (inactive). The NADPH fluorescence slope in experiment [5] was -3.1e-05 (inactive). Besides, in experiment [6], the slope was 0.00579 (inactive).
As for `Cc1ccc(S(=O)(=O)NCCN2CCOCC2)cc1C`, the cell count in experiment [1] amounted to 408. Besides, the inhibition in experiment [1] was -14.3% (inactive); in experiment [3], 31.4% (inactive); in experiment [7] it was 13.7% (inactive); in experiment [8], 26.5% (inactive). Besides, in experiment [2], the inhibition of aggregation was 21.7% (inactive). The nuclei count in experiment [2] was 92.2%; in experiment [3], 86.3%. The fluorescence slope in experiment [4] is -0.611 (inactive). Also, the NADPH fluorescence slope in experiment [5] was 1.4e-07 (inactive). In addition, in experiment [6], the slope is 0.00599 (inactive).
`O=C(Nc1ccncc1)C1c2ccccc2Oc2ccccc21`: the cell count in experiment [1] came to 722. The inhibition in experiment [1] was 2.8% (inactive); in experiment [3], 19.9% (inactive); in experiment [7], 12.2% (inactive); in experiment [8] it was 17.7% (inactive). Further, in experiment [2], the inhibition of aggregation is 1.3% (inactive). In addition, the nuclei count was 90.9% in experiment [2] and 102% in experiment [3]. In addition, in experiment [4], the fluorescence slope was -0.201 (inactive). The NADPH fluorescence slope in experiment [5] is -1e-05 (inactive). Also, the slope in experiment [6] was 0.0059 (inactive).
In the case of `CCCCOC(=O)n1c(SCC(=O)N(CC)CC)nc2ccccc21`, in experiment [1], the cell count was determined as 307. Also, the inhibition in experiment [1] is 5.3% (inactive); in experiment [3] it was 10% (inactive); in experiment [7] it was -15.8% (inactive); in experiment [8], -54.6% (inactive). Moreover, the inhibition of aggregation in experiment [2] is 1.4% (inactive). Besides, the nuclei count in experiment [2] was 107%; in experiment [3], 106%. The fluorescence slope in experiment [4] was -0.585 (inactive). For the same molecule, the NADPH fluorescence slope in experiment [5] was -3.7e-07 (inactive). The slope in experiment [6] is 0.00671 (inactive).
Regarding `O=C(c1ccc(CNS(=O)(=O)c2cccc(C(F)(F)F)c2)cc1)N1CCOCC1`, in experiment [1], the cell count worked out at 237. Further, the inhibition is 11.8% (inactive) in experiment [1], 14.7% (inactive) in experiment [3], 14.8% (inactive) in experiment [7] and 16.9% (inactive) in experiment [8]. Further, the inhibition of aggregation in experiment [2] is -1.6% (inactive). Further, the nuclei count in experiment [2] is 80%; in experiment [3] it was 97.4%. Further, the fluorescence slope in experiment [4] is -0.387 (inactive). Moreover, in experiment [5], the NADPH fluorescence slope was -3.8e-05 (inactive). Further, the slope in experiment [6] is 0.00478 (inactive).
For the molecule `COc1ccc(NC(=O)CSc2nc3c(c(=O)n2-c2ccccc2OC)SCC3)cc1`, in experiment [1], the cell count turned out to be 726. Also, the inhibition in experiment [1] is -6.7% (inactive); in experiment [3] it was -25.6% (inactive); in experiment [7], 4.03% (inactive); in experiment [8], 31% (inactive). In addition, in experiment [2], the inhibition of aggregation was -10.4% (inactive). For the same molecule, the values for the nuclei count in experiment [2] and in experiment [3] were 107% and 106%, respectively. Moreover, the fluorescence slope in experiment [4] was -0.568 (inactive). Moreover, the NADPH fluorescence slope in experiment [5] is -5.1e-05 (inactive). The slope in experiment [6] is 0.00646 (inactive).
`O=S(=O)(c1cccc2nsnc12)N1CCN(c2ncccn2)CC1`: in experiment [1], the cell count worked out at 573. Besides, the inhibition in experiment [1] was -15.2% (inactive); in experiment [3], -93.3% (inactive); in experiment [7], 12.7% (inactive); in experiment [8], 31.3% (inactive). In addition, the inhibition of aggregation in experiment [2] was 5.1% (inactive). Besides, the nuclei count in experiment [2] came out at 99.7%; in experiment [3], 120%. Also, the fluorescence slope in experiment [4] was -0.408 (inactive). Besides, in experiment [5], the NADPH fluorescence slope is -4.2e-05 (inactive). The slope in experiment [6] was 0.00508 (inactive).
